The record followed here is PubChem BioAssay (EPA / NIEHS).

Read-out in assay [1]: Interleukin-8 (IL8), CXCL8 (gene 3576)
The experiment in a line: BSK_SAg_IL8: BioMAP Diversity Plus: SAg Assay for Interleukin-8 (IL8) Biomarker Activity (AID 2283094). Particulars: primary human HUVEC with PBMC; actives raise or lower the signal. The method, boiled down:
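HUVEC/PBMC co-culture, 24 h post-dose; IL-8 by ELISA. Gain or loss of signal fitted bidirectionally vs DMSO baseline.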

Assay [2] can be described thus: BSK_SAg_Proliferation: Cell Proliferation Assessment in the BioMAP Diversity Plus: SAg Assay (AID 2283095).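 Further: relative cell number as total protein by SRB absorbance in sub-confluent culture.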 The settings on record: primary human HUVEC with PBMC. The method in brief:
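HUVEC/PBMC co-culture, 96-well. TCA-fixed (10%), 0.1% SRB stain, A560 at 96 h. Protein content used as viability readout; bidirectional fitting vs DMSO control.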

Assay [3] in a line: BSK_SAg_SRB: Viability Assessment in the BioMAP Diversity Plus: SAg Assay (AID 2283096).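 Further: cells read one day after compound addition; hits may be either gain or loss of signal compared with DMSO.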 Particulars: primary human HUVEC with PBMC. The method, boiled down:
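Compounds were added to a human vascular co-culture of umbilical vein endothelium and PBMC. After 24 h, parallel cultures were fixed with 10% TCA, stained with 0.1% sulforhodamine B and read at 560 nm. Gain or loss of signal was fitted relative to DMSO.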

Assay [4] concerns the target human CYP2B6, CYP2B6 (gene 1555) (UniProt P20813). Briefly: NVS_ADME_hCYP2B6: NovaScreen (NVS) CYP450-related Enzyme Activity (ADME) Assay for human CYP2B6 (AID 2283101; active means hit-call score of the fitted dose curve at least 0.9, where 1 is the maximum). The method in brief:
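Compounds were first screened in duplicate at 10 uM against recombinant enzyme, with the fluorescent product measured after 1 hour. Active compounds were retested over a concentration series. Loss of fluorescence versus acetonitrile control was scored as reduced enzyme activity.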

Assay [5] has as its target human CYP1A2, CYP1A2 (gene 1544) (UniProt P05177). Briefly: NVS_ADME_hCYP1A2: NovaScreen (NVS) CYP450-related Enzyme Activity (ADME) Assay for human CYP1A2 (AID 2283102; active means hit-call score of the fitted dose curve at least 0.9, where 1 is the maximum;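 on AC50: fluorescence from turnover of a fluorogenic substrate by recombinant insect-cell CYP1A2; potency for inhibition since loss of fluorescence marks reduced CYP1A2 activity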). The method in brief:
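Inhibition scored as decrease in fluorescent product versus acetonitrile negative control. Enzyme: insect-cell recombinant human CYP1A2, substrate-specific, cell-free. Reading at 0.5 h; 10 uM duplicate initial screen with positive and negative controls on every plate.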

Assay [6] deals with human CYP1A1, CYP1A1 (gene 1543) (UniProt P04798). Briefly: NVS_ADME_hCYP1A1: NovaScreen (NVS) CYP450-related Enzyme Activity (ADME) Assay for human CYP1A1 (AID 2283100; active means hit-call score of the fitted dose curve at least 0.9, where 1 is the maximum). The method in brief:
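Inhibition of recombinant CYP1A1 turnover was assessed fluorometrically in a biochemical format 1 h after compound exposure. Testing began at 10 uM in duplicate and progressed to concentration series reaching 20 uM, with on-plate positive and negative controls.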

The target in assay [7] is human CYP2A6, CYP2A6 (gene 1548) (UniProt P11509). The experiment in a line: NVS_ADME_hCYP2A6: NovaScreen (NVS) CYP450-related Enzyme Activity (ADME) Assay for human CYP2A6 (AID 2283099; active means hit-call score of the fitted dose curve at least 0.9, where 1 is the maximum). The method in brief:
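Loss of fluorescence signal relative to acetonitrile vehicle reported CYP2A6 inhibition in a cell-free system using insect-cell-derived enzyme. Readings were taken at 0.5 h; top concentration in follow-up dose series was 20 uM.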

Values joined by “and” are separate entries in the source; they are usually repeats but may differ in a detail not shown here. Identical values can stand only once. Records with an inconclusive call do not appear. More than one record can exist for a structure, and the calls need not agree. Active and inactive are the calls of the source. How the source made its calls, unless noted: active means hit-call score of the fitted dose curve at least 0.9, where 1 is the maximum; inactive means score below 0.9.

Chain of human CYP1A1, CYP1A1 (gene 1543) (P04798 whole entry, looked up): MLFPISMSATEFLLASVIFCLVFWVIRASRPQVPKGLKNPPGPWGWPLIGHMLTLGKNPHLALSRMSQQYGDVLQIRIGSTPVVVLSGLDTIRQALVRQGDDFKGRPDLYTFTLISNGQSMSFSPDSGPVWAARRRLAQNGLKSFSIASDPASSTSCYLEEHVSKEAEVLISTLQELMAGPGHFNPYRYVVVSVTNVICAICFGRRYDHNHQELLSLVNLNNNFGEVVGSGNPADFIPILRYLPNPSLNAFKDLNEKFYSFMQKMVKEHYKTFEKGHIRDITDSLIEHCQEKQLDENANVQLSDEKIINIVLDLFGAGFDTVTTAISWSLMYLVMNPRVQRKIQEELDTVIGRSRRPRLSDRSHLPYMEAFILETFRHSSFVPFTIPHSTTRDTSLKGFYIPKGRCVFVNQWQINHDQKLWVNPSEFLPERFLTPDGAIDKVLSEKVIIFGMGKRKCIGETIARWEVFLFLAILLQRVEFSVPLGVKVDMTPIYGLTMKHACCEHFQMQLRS
Chain of human CYP2B6, CYP2B6 (gene 1555) (P20813 whole entry, looked up): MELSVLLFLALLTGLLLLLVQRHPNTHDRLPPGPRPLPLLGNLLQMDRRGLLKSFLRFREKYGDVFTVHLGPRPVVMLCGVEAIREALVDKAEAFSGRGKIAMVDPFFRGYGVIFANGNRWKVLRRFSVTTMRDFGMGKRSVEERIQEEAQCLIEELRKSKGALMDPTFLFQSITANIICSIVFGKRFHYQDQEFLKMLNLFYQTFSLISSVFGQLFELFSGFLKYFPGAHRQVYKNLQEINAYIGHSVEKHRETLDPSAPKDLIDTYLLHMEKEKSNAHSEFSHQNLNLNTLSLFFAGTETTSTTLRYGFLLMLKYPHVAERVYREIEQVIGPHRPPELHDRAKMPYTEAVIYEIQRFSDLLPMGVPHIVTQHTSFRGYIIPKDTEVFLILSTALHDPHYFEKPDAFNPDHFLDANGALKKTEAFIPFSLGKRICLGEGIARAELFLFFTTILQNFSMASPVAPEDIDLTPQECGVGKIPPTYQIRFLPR
Chain of human CYP1A2, CYP1A2 (gene 1544) (P05177 whole entry, looked up): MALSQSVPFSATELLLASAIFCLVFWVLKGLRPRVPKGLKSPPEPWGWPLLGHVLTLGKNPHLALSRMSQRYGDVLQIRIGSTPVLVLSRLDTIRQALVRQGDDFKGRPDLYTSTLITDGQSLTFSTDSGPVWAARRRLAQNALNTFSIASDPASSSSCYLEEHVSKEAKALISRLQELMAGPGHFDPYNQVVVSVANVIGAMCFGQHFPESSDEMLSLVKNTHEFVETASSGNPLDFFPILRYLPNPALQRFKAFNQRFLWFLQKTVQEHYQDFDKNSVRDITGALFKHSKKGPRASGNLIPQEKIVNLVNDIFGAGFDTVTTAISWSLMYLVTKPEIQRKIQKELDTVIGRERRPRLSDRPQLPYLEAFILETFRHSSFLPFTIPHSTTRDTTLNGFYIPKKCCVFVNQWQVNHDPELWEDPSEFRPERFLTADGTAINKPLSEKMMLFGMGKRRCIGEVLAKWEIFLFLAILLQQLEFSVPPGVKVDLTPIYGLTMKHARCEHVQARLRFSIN
Chain of human CYP2A6, CYP2A6 (gene 1548) (P11509 whole entry, looked up): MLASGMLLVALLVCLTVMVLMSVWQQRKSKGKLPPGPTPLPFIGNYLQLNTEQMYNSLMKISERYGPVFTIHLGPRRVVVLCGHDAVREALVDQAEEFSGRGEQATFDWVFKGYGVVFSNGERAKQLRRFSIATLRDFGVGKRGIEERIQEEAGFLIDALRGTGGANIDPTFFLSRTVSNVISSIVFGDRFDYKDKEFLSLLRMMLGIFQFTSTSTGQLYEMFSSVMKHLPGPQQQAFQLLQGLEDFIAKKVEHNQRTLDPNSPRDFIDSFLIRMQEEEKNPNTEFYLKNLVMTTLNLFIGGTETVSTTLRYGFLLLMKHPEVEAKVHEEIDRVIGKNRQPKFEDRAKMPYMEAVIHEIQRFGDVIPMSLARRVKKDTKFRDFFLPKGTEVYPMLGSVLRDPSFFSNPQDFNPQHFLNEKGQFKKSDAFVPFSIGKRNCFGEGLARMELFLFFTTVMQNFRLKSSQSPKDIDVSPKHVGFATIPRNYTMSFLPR

For the compound `CC(C)(c1ccccc1)c1ccc(O)c(C(C)(C)c2ccccc2)c1`, the AC50 was 11.4 µM (active) in assay [1], 6 µM (active) in assay [2] and 13 µM (active) in assay [3].

As for `O=C(O)C(F)(F)C(F)(F)C(F)(F)C(F)(F)C(F)(F)C(F)(F)F`, the outcome in assay [1] and in assay [3] was inactive.

For `O=C(OC1CCCCC1)c1ccccc1C(=O)OC1CCCCC1`, the results for the half-maximal activity concentration (AC50) in assay [1], in assay [2] and in assay [3] were 20.9 µM (active), 17.3 µM (active) and 20.9 µM (active), respectively.

Consider `CCOP(=S)(OCC)SCCS(=O)(=O)CC`, for which the result in assay [1], in assay [2] and in assay [3] was inactive.

Consider `CC(C)(C)CC(C)(C)c1ccc(O)cc1`, for which the AC50 in assay [1] is 10.2 µM (active); in assay [2], 5.84 µM (active); in assay [3], 11.3 µM (active); in assay [4], 6.7 µM (active).

`CCOP(=S)(OCC)SCSP(=S)(OCC)OCC`: the outcome in assay [1], in assay [3], in assay [4] and in assay [5] was inactive. The half-maximal activity concentration (AC50) in assay [2] was 20 µM (active).

As for `Cc1ccccc1N`, the result in assay [1], in assay [2] and in assay [3] was inactive.

On to `CCC(C)(C)c1ccc(O)c(C(C)(C)CC)c1`, for which the concentration at half-maximal activity (AC50) in assay [1] was 9.58 µM (active); in assay [2], 7.43 µM (active); in assay [3], 14.6 µM (active).

As for `CCOP(=S)(OCC)Oc1ccc(S(C)=O)cc1` (stereo unspecified), the outcome in assay [1], in assay [2] and in assay [3] was inactive.

Regarding `CC12CC1(C)C(=O)N(c1cc(Cl)cc(Cl)c1)C2=O` (stereo unspecified), the result in assay [1], in assay [2] and in assay [3] was inactive.

With `COP(=S)(OC)Oc1cc(Cl)c(Cl)cc1Cl`, the result in assay [1], in assay [2] and in assay [3] was inactive.

Regarding `COC(=O)c1sccc1S(=O)(=O)NC(=O)Nc1nc(C)nc(OC)n1`, the result in assay [1], in assay [2] and in assay [3] was inactive.

In the case of `Oc1ccc(-c2ccccc2)cc1`, the result in assay [1], in assay [2] and in assay [3] was inactive.

Regarding `ClC1(Cl)C2(Cl)C3(Cl)C4(Cl)C(Cl)(Cl)C5(Cl)C3(Cl)C1(Cl)C5(Cl)C24Cl` (stereo unspecified), the result in assay [1], in assay [2], in assay [3] and in assay [6] was inactive.

In the case of `CCCCCCCCC(=O)NCc1ccc(O)c(OC)c1`, the result in assay [1], in assay [2] and in assay [3] was inactive.

With `C=CC(=O)OCCCCCC(C)C`, the outcome in assay [1] and in assay [3] was inactive.

Consider `CC1(C)Cc2cccc(O)c2O1`, for which the result in assay [1], in assay [2] and in assay [3] was inactive.

Consider `CC(=O)OC(c1ccccc1)C(Cl)(Cl)Cl` (stereo unspecified), for which, in assay [1], the AC50 is 13.4 µM (active) and the result was inactive. In assay [3], the result was inactive.

On to `COC[C@H](C)N(C(=O)CCl)c1c(C)csc1C`, for which the outcome in assay [1], in assay [2] and in assay [3] was inactive.

As for `CC(C)c1ccc(CO)cc1`, the result in assay [1] and in assay [3] was inactive.

As for `COP(=S)(OC)Oc1c(Cl)cc(C)cc1Cl`, the outcome in assay [1] and in assay [3] was inactive. Besides, in assay [2], the half-maximal activity concentration (AC50) was 31.6 µM (active).

`BrCCBr`: the outcome in assay [1] and in assay [3] was inactive.

On to `Oc1c(I)cc(I)cc1I`, for which the concentration at half-maximal activity (AC50) in assay [1] was 34.3 µM (active); in assay [3] it was 20 µM (active).

On to `O=c1[nH]c(=O)[nH]c(=O)[nH]1`, for which the concentration at half-maximal activity (AC50) in assay [1] is 32.6 µM (active). Moreover, the outcome in assay [2] and in assay [3] was inactive.

As to `CCCCC(CC)CO[N+](=O)[O-]` (stereo unspecified), the result in assay [1] and in assay [3] was inactive.

For `CCNc1nc(NC(C)(C)C)nc(SC)n1`, the outcome in assay [1], in assay [2] and in assay [3] was inactive.

For `COc1cc(-c2ccc(N)c(OC)c2)ccc1N`, the concentration at half-maximal activity (AC50) was 7.64 µM (active) in assay [1]; 11.8 µM (active) in assay [2]; 3.13 µM (active) and 3.48 µM (active) in assay [6]; 6.76 µM (active) and 3.92 µM (active) in assay [4]; 1.27 µM (active) in assay [5]. Also, the result in assay [1], in assay [2], in assay [3], in assay [7] and in assay [5] was inactive.

`O=C(O)C(Cl)(Cl)Cl`: the outcome in assay [1], in assay [2] and in assay [3] was inactive.

Consider `C=C(C)C(=O)[O][Sn]([CH2]CCC)([CH2]CCC)[CH2]CCC`, for which the AC50 was 0.31 µM (active) in assay [1], 0.188 µM (active) in assay [2] and 0.148 µM (active) in assay [3].

On to `O=Cc1cccc(Oc2ccccc2)c1`, for which the result in assay [1], in assay [2] and in assay [3] was inactive.

Turning to `CCOP(=S)(OCC)Oc1nc(Cl)c(Cl)cc1Cl`, the values for the half-maximal activity concentration (AC50) in assay [1] and in assay [2] were 20 µM (active) and 34.4 µM (active), respectively. In assay [3], the result was inactive.

In the case of `CCC(=O)C(CC(C)N(C)C)(c1ccccc1)c1ccccc1` (stereo unspecified), the outcome in assay [1], in assay [2] and in assay [3] was inactive.

The AC50 is the concentration at which the activity in the assay is half-maximal.
